Test results from PubChem BioAssay.
“And” between values parts separate entries of the source, which are not always exact repeats. Identical values can stand only once. The source made the active and inactive calls.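 Rule for the calls, unless noted: active = thallium flux through the channel raised or lowered by more than 3 SD from vehicle-only wells, actives on both sides; inactive = the rest.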

Tests used:
[1] = signal quenchers or enhancers, Cy5 substrate/SSB – biochemical, NIH Clinical Collection, E. coli SSB, artefact control for HCV NS3 helicase inhibitor project (AID 743268; call rule not given here); conditions: Cy5-oligo bound E. coli SSB, fluorescence interference
[2] = system: Hepatitis C virus NS3 helicase; experiment: blockers of NS3h binding to DNA – biochemical, fluorescence polarization, NIH Clinical Collection, primary screen (AID 743270; call rule not given here); conditions: NS3 helicase binding to Cy5-dT15 DNA, stronger effect = higher value, concentration not given here
[3] = target: Single-stranded DNA-binding protein (Escherichia coli (strain K12)) (UniProt P0AGE0); experiment: SSB-ssDNA binding inhibitors – biochemical, fluorescence polarization, NIH Clinical Collection, counter-screen for HCV NS3 helicase inhibitor project (AID 743271; in the data active = inhibition above about 28%); conditions: E. coli SSB-DNA binding, stronger effect = higher value, concentration not given here
[4] = compounds distorting NS3 helicase fluorescence signal – biochemical, NIH Clinical Collection, artefact control for HCV NS3 helicase inhibitor project (AID 743272; call rule not given here;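 note: HCV NS3 helicase with a Cy5 labelled single stranded DNA probe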); conditions: fluorescence interference counterscreen, HCV NS3 helicase assay; stronger effect = lower value
[5] = galactose survival enhancers in mitochondrial complex I cybrids – cell-based, galactose medium, ATP luminescence, primary screen (AID 1645843;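 active = z-score of at least 1.8 in each of two replicates, scored against plate mean and spread of sample wells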;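 note: positive z means more ATP and so rescue of galactose-driven cybrid death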); conditions: complex I mutant cybrid cells, 72 h, stronger effect = higher value
F380Y/beta4 = experiment: BK channel mutant inhibitors and activators – cell-based, U2OS BacMam, thallium flux, beta subunits, selectivity assay, profiling panel (AID 1259406); conditions: U2OS BacMam BK variants, at 30 µM;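 note: initial slope of Thallos dye fluorescence rise after thallium is added; log ratio against the mean of 0.3% DMSO vehicle wells on the same plate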
[6] = target: Calcium-activated potassium channel subunit alpha-1 (Homo sapiens) + Leucine-rich repeat-containing protein 26 (Homo sapiens) (UniProt Q12791+Q2I0M4); experiment: as above; conditions: U2OS BacMam BK variants, F380Y/Slo1WT/gamma1, at 30 µM
R275C = experiment: as above; conditions: U2OS BacMam BK variants, at 30 µM
R275C/beta1 = experiment: as above; conditions: U2OS BacMam BK variants, at 30 µM
R275C/beta2Delta = experiment: as above; conditions: U2OS BacMam BK variants, at 30 µM
R275C/beta4 = experiment: as above; conditions: U2OS BacMam BK variants, at 30 µM
R275C/Slo1WT/beta2 = experiment: as above; conditions: U2OS BacMam BK variants, at 30 µM
[7] = blockers of polyQ-driven CASP3 activation – cell-based (AID 1583); conditions: polyglutamine-induced caspase-3 activation, cell assay; stronger effect = higher value;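 tested at 10 µM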
[8] = yeast 75Q aggregation reduction – 75Q-TubU reporter (AID 1593); conditions: Yeast 75Q polyglutamine aggregation reporter
[9] = blockers of cytochrome c efflux from mitochondria – biochemical, purified mitochondria (AID 1603); conditions: stronger effect = lower value;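 note: mouse liver mitochondria challenged with calcium chloride; signal normalized to the plate average as 100%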
[10] = polyglutamine aggregate formation blockers (AID 1604); conditions: polyglutamine-induced protein aggregation inhibition assay; stronger effect = higher value; tested at 2.5 µM
[11] = glutamate transport activators, MN-1 cells, MN-1 cell line (AID 1612); conditions: MN-1 motor neuron cells, stronger effect = higher value;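 note: tested at 1 µM final; 0% = mean of DMSO vehicle wells on each plate; positive means more glutamate uptake than control and negative means less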
[12] = growth inhibition, single agent or in combination, cell-based, chromothripsis tumors, cisplatin or BGB combos (AID 1671449; in the data active = inhibition above about 80%;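 note: cells exposed for 96 hours; 0% = vehicle DMSO and 100% = killing by high DMSO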); conditions: LFS_MB_P medulloblastoma cells
[13] = growth inhibition, single agent and combos, cell-based, chromothripsis tumors, cisplatin or BGB combos (AID 1671450; in the data active = inhibition above about 80%;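 note: cells exposed to compound for four days; 0% = vehicle DMSO and 100% = cell killing by high DMSO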); conditions: HDN33 neuroblastoma cells, stronger effect = higher value
[14] = growth inhibition, single agents and combos, HTB85, cell-based, BGB or cisplatin IC20 combos, synergistic combos for chromothripsis tumors (AID 1671453; in the data active = inhibition above about 80%;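 note: cells exposed for 96 hours before readout; 0% = vehicle DMSO and 100% = high DMSO killing control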); conditions: HTB85 osteosarcoma cells, drug combinations, stronger effect = higher value

Chain of Calcium-activated potassium channel subunit alpha-1 (Homo sapiens) + Leucine-rich repeat-containing protein 26 (Homo sapiens) (Q2I0M4 whole entry, looked up, one chain of several): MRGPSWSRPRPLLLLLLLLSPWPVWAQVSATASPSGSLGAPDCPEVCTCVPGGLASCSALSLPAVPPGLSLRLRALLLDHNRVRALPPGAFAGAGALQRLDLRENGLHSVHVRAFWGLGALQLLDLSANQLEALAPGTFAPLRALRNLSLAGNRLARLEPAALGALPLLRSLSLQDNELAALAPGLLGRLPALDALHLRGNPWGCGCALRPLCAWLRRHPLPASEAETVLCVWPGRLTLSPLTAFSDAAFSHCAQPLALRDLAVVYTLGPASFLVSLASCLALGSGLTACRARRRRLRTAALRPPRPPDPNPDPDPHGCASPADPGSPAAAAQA

Q: For `CCC(C)(C)C(=O)O[C@H]1C[C@@H](C)C=C2C=C[C@H](C)[C@H](CC[C@@H]3C[C@@H](O)CC(=O)O3)[C@H]21`, which fluorescence ratio [1] is on record?
A: 1.04 (inactive)

Q: What about the inhibition [2] of the same molecule?
A: -1.36% (inactive)

Q: What about the inhibition [3] of the same molecule?
A: 6.39% (inactive)

Q: What about the fluorescence ratio [4] of the same molecule?
A: 0.92 (inactive)

Q: What about the z-score [5] of the same molecule?
A: -1.4 (inactive) and -0.73 (inactive) and -0.85 (inactive)

Q: What about the log fold change Tl+ flux (F380Y/beta4) of the same molecule?
A: -0.0747 (inactive)

Q: And the log fold change Tl+ flux [6]?
A: 0.0806 (active)

Q: And the log fold change Tl+ flux (R275C)?
A: 0.0702 (inactive)

Q: What about the log fold change Tl+ flux (R275C/beta1) of the same molecule?
A: 0.116 (active)

Q: And the log fold change Tl+ flux (R275C/beta2Delta)?
A: 0.0611 (inactive)

Q: What about the log fold change Tl+ flux (R275C/beta4) of the same molecule?
A: 0.067 (inactive)

Q: What about the log fold change Tl+ flux (R275C/Slo1WT/beta2) of the same molecule?
A: -0.0513 (inactive)

Q: Which z-score [5] does the source give for `CC[C@H]1CN2CCc3cc(OC)c(OC)cc3[C@@H]2C[C@@H]1C[C@H]1NCCc2cc(OC)c(OC)cc21` here?
A: -0.955 (inactive)

Q: For `CCN(CC)CCCC(C)Nc1c2ccc(Cl)cc2nc2ccc(OC)cc12` (stereo unspecified), which inhibition [7] is on record?
A: -263%

Q: And the score [8]?
A: 0.79

Q: And the cytochrome c release ratio [9]?
A: 1.44

Q: What about the inhibition of aggregation [10] of the same molecule?
A: 77.3%

Q: And the glutamate uptake change [11]?
A: 2.03%

Q: And the z-score [5]?
A: -1.35 (inactive) and -2.13 (inactive)

Q: What about the inhibition ([12]; at 0.5 µM, stronger effect = higher value) of the same molecule?
A: -9.53% (inactive)

Q: And the inhibition ([12]; measured here: combination with BGB IC20, at 0.005 µM)?
A: 13.9%

Q: And the inhibition ([12]; measured here: combination with BGB IC40, at 0.005 µM)?
A: 18.9%

Q: What about the inhibition ([12]; measured here: combination with BGB IC40, at 0.05 µM) of the same molecule?
A: 6.94%

Q: What about the inhibition ([12]; measured here: combination with cisplatin, at 0.5 µM, stronger effect = higher value) of the same molecule?
A: -29.9%

Q: And the inhibition ([12]; measured here: combination with cisplatin, at 5 µM, stronger effect = higher value)?
A: 113%

Q: What about the inhibition ([13]; BGB combo, at 5 µM) of the same molecule?
A: 99.8%

Q: And the inhibition ([13]; at 0.5 µM)?
A: -12.9% (inactive)

Q: And the inhibition ([13]; cisplatin combo, at 5 µM)?
A: 99.8%

Q: And the inhibition ([13]; measured here: with BGB IC20 combination, at 0.5 µM)?
A: -9.01%

Q: What about the inhibition ([13]; measured here: with cisplatin IC20 combination, at 0.5 µM) of the same molecule?
A: -29.7%

Q: And the inhibition ([13]; single agent, at 5 µM)?
A: 99.8%

Q: What about the inhibition ([14]; at 0.5 µM) of the same molecule?
A: -23.3% (inactive)

Q: And the inhibition ([14]; measured here: with BGB IC20, at 0.5 µM)?
A: -27.3%

Q: What about the inhibition ([14]; measured here: with BGB IC20, at 5 µM) of the same molecule?
A: 99.8%

Q: And the inhibition ([14]; measured here: with cisplatin IC20, at 0.5 µM)?
A: -38%

Q: What about the inhibition ([14]; measured here: with cisplatin IC20, at 5 µM) of the same molecule?
A: 99.9%

Q: What about the inhibition ([14]; single agent, at 5 µM) of the same molecule?
A: 99.9%

Q: With `CCOC(=O)[C@H](CCc1ccccc1)N[C@H]1CCc2ccccc2N(CC(=O)O)C1=O` as the molecule, how does the fluorescence ratio [1] read?
A: 1.03 (inactive)

Q: And the inhibition [2]?
A: -1.98% (inactive)

Q: What about the inhibition [3] of the same molecule?
A: 2.98% (inactive)

Q: What about the fluorescence ratio [4] of the same molecule?
A: 1.04 (inactive)

Q: What about the z-score [5] of the same molecule?
A: 0.145 (inactive)

Q: What about the log fold change Tl+ flux (F380Y/beta4) of the same molecule?
A: 0.0138 (inactive)

Q: What about the log fold change Tl+ flux [6] of the same molecule?
A: 0.0131 (inactive)

Q: What about the log fold change Tl+ flux (R275C) of the same molecule?
A: 0.0199 (inactive)

Q: What about the log fold change Tl+ flux (R275C/beta1) of the same molecule?
A: -0.0262 (inactive)

Q: What about the log fold change Tl+ flux (R275C/beta2Delta) of the same molecule?
A: 0.041 (inactive)

Q: What about the log fold change Tl+ flux (R275C/beta4) of the same molecule?
A: -0.0252 (inactive)

Q: What about the log fold change Tl+ flux (R275C/Slo1WT/beta2) of the same molecule?
A: -0.00529 (inactive)

Q: With `CCCCCN=C(N)N/N=C/c1c[nH]c2ccc(OC)cc12` as the molecule, how does the fluorescence ratio [1] read?
A: 0.7 (active)

Q: And the inhibition [2]?
A: 8.32% (inactive)

Q: What about the inhibition [3] of the same molecule?
A: 7.6% (inactive)

Q: And the fluorescence ratio [4]?
A: 0.88 (inactive)

Q: Which results are given for `CC1=NS(=O)(=O)c2cc(Cl)ccc2N1`?
A: fluorescence ratio [1]: 1 (inactive); inhibition [2]: 5.94% (inactive); inhibition [3]: 4.52% (inactive); fluorescence ratio [4]: 0.99 (inactive); log fold change Tl+ flux (F380Y/beta4): -0.0353 (inactive); log fold change Tl+ flux [6]: -0.0135 (inactive); log fold change Tl+ flux (R275C): -0.00922 (inactive); log fold change Tl+ flux (R275C/beta1): 0.0109 (inactive); log fold change Tl+ flux (R275C/beta2Delta): 0.00734 (inactive); log fold change Tl+ flux (R275C/beta4): 0.0187 (inactive); log fold change Tl+ flux (R275C/Slo1WT/beta2): 0.0541 (inactive)

Q: Which results are given for `NNC(=O)c1ccncc1`?
A: inhibition [7]: -15%; score [8]: 1.32; cytochrome c release ratio [9]: 1.2; inhibition of aggregation [10]: 30.1%; glutamate uptake change [11]: -15.1%; fluorescence ratio [1]: 1.01 (inactive); inhibition [2]: -2.27% (inactive); inhibition [3]: 3.34% (inactive); fluorescence ratio [4]: 0.93 (inactive); z-score [5]: 0.55 (inactive) and 0.315 (inactive); log fold change Tl+ flux (F380Y/beta4): 0.0513 (inactive); log fold change Tl+ flux [6]: 0.0222 (inactive); log fold change Tl+ flux (R275C): 0.00765 (inactive); log fold change Tl+ flux (R275C/beta1): -0.00353 (inactive); log fold change Tl+ flux (R275C/beta2Delta): 0.0339 (inactive); log fold change Tl+ flux (R275C/beta4): 0.0039 (inactive); log fold change Tl+ flux (R275C/Slo1WT/beta2): -0.0323 (inactive)
